This is a sample that favours compounds with a hit; in the whole collection about 9.2% have one here.
Lamin A splicing: qHTS Assay for Modulators of Lamin A Splicing; HeLa LMNA splicing GFP/RFP minigene ratio, 48 h; Potency, µM (top dose mostly 46.1 µM), without a hit: at the highest dose ratio change, negative = inhibition, actives largely listed as inhibitors; actives 0.01% (n = 200,000); active = well fitted inhibition curve with a large enough effect in the signal ratio, with a control signal flat, not every such curve was filed as active; inconclusive = small, poorly fitted or top-dose-only effect, or effect the other way, or a change in a side signal; the % refers to the signal ratio; note: % is set by controls: 0 for no effect and ±100 for the full control effect
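S3 HeLa cells stably expressing lamin A-EGFP splicing minigene plus DsRed2, 600 cells/well, 48 h compound exposure at 37C. Laser-scanning cytometry; analysed as GFP (500-530 nm)/RFP (575-640 nm) total intensity ratio; 0.5% DMSO vehicle.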
HPGD block: qHTS Assay for Inhibitors of HPGD (15-Hydroxyprostaglandin Dehydrogenase) | 15-hydroxyprostaglandin dehydrogenase [NAD(+)] (Homo sapiens), P15428 | purified HPGD, NADH fluorescence kinetic, PGE2 substrate | Potency, µM, for the others: top-dose activity change, negative = inhibition, most hits filed as inhibitors | actives 4.3% (n = 150,000); note: % is set by controls: 0 for no effect and ±100 for the full control effect
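NADH formation kinetics: reaction with 30 uM PGE2 and 1 mM NAD+ (final), 20 nM enzyme, Tris-HCl pH 8 with Tween 20, after 15 min compound preincubation at room temperature. Fluorescence change, last versus first of five reads.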
HTT aggregate: qHTS Multiplex Assay to Identify Dual Action Probes in a Cell Model of Huntington: Aggregate Formation (GFP); Potency, µM (titrated, usually from 46.1 µM), for inactives: at the highest dose activity change, negative = inhibition, most hits filed as inhibitors; PC12 HttQ103-GFP aggregates, Acumen cytometry, 40 h; actives 1.1% (n = 220,000); active = well fitted curve in the direction sought with a large enough effect; inconclusive = small, poorly fitted or top-dose-only effect, or another doubt; inactive = no such curve, though single readings can be large; an effect the other way counts as inactive or inconclusive; note: % is set by controls: 0 for no effect and ±100 for the full control effect; nearly all actives have a fitted effect of over 60% in size
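Quantitative HTS on tebufenozide-induced (100 nM) PC12 cells stably expressing polyQ103 Huntingtin exon 1–GFP. Reduction of bright GFP aggregates, detected by laser scanning cytometry after lysis, identified actives across the titration.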
KDM4E inh: qHTS Assay for Inhibitors of Human Jumonji Domain Containing 2E (JMJD2E) | Lysine-specific demethylase 4E (Homo sapiens), B2RXH2 | JMJD2E catalytic domain, FDH-coupled NADH fluorescence (FDH is formaldehyde dehydrogenase) | actives 1.6% (n = 230,000) | Potency, µM (doses to about 57.1 µM), for inactives: top-dose activity change, negative = inhibition, actives largely listed as inhibitors;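 note: 0% = wells with enzyme and -100% = buffer wells without enzyme; nearly all actives have a fitted effect of over 50% in size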
HTT ATP protect: qHTS Multiplex Assay to Identify Dual Action Probes in a Cell Model of Huntington: Cytoprotection (ATP) | PC12 HTT-Q103 induced, cytoprotection, ATP luminescence, 40 h | Potency, µM (top dose mostly 56.4 µM), for the others: cytoprotection (ATP increase), actives largely listed as activators | actives 0.14% (n = 230,000) | AID 1471, 2008; active = well fitted curve in the direction sought with a large enough effect; inconclusive = small, poorly fitted or top-dose-only effect, or another doubt; inactive = no such curve, though single readings can be large; an effect the other way counts as inactive or inconclusive; note: % of control where 0% means no effect; nearly all actives have a fitted effect of over 45% in size
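Compounds added alongside 100 nM tebufenozide, which induces toxic Q103 huntingtin exon 1-GFP in stable PC12 cells; surviving cells quantified by luminescent ATP measurement. Medium: phenol red-free DMEM, 5% equine and 5% calf serum.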
ALDH1A1 block: qHTS Assay for Inhibitors of Aldehyde Dehydrogenase 1 (ALDH1A1); Aldehyde dehydrogenase 1A1 (Homo sapiens), P00352; Purified ALDH1A1, NADH fluorescence, propionaldehyde substrate; Potency, µM (series often up to 75.3 µM), for inactives: at the highest dose activity, negative = inhibition, usual class: inhibitors; actives 7.3% (n = 220,000); AID 1030, 2008;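 note: plate controls were no enzyme wells and a reference inhibitor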
Target sequence (P00352 whole entry, looked up): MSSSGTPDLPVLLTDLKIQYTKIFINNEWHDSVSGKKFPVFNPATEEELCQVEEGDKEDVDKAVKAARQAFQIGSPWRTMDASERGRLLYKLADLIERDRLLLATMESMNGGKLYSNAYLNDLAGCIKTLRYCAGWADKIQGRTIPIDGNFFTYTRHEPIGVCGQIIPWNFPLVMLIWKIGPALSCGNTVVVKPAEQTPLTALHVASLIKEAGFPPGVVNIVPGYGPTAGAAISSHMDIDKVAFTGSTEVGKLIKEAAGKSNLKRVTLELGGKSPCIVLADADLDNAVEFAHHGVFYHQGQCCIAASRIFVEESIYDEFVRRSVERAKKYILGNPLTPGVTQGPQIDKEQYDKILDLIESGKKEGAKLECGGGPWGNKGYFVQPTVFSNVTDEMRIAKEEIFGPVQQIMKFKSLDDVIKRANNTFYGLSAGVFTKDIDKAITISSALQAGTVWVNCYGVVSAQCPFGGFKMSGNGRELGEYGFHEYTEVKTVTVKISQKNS
An asterisk follows results filed as active; ? = inconclusive; / = no result shown; ! = repeats disagree; [ ] = dose if it differs, or a comment. Unless noted, calls come from the whole dose curve; as a rule, active = well fitted inhibition curve with a large enough effect (not every such curve was filed as active); inconclusive = small, poorly fitted or top-dose-only effect, or another doubt; inactive = no such curve, though single readings can be large or run the other way. Potency is the fitted concentration of half-maximal effect.

SMILES	Lamin A splicing	HPGD block	HTT aggregate	KDM4E inh	HTT ATP protect	ALDH1A1 block
c1ccc(-c2ccc(-c3ccccn3)nn2)nc1	?	25µM*	?	?	-125%[0.074 µM]	20µM*
N#CC(C#N)=Cc1ccc(OC(=O)c2ccccn2)cc1	-8%	-9%	18%	18µM*	-21%[10 µM]	2µM*
CC(=O)OCC(=O)[C@@]1(OC(C)=O)[C@H](C)C[C@H]2[C@@H]3C[C@H](F)C4=CC(=O)C=C[C@@]4(C)[C@]3(F)[C@H](O)C[C@@]21C	6%	-2%	/	9%[25.5 µM]	11%[40.3 µM]	28%[20.9 µM]
Cn1c(=O)c2[nH]c(=O)cnc2n(C)c1=S	0%[46 µM]	/	-8%[9.22 µM]	?	-8%[10 µM]	20µM*
COCCn1c(=O)[nH]c(=O)c2cc(C(=O)c3cc(Cl)ccc3O)cnc21	?	/	11%	?	-11%	?
Cn1c(-c2sccc2OCc2ccccc2)n[nH]c1=S	1%	?	-2%	?	-2%	?
NCCC[C@@H](CC(=O)N[C@@H]1CCNC[C@H]1C(=O)N[C@H](CC(=O)N[C@@H](CCC(=O)O)CC(=O)O)Cc1ccccc1)NC(=O)C[C@H](CO)NC(=O)[C@@H]1CNCC[C@H]1N	/	-8%	/	?	-61%	1%
CN(C)S(=O)(=O)c1ccc(C(=O)OCC(=O)NCc2ccco2)cc1	-7%[46 µM]	/	20%	-5%	-21%	15µM*
COc1ccc2cc(C(=O)NCc3ccc4c(c3)CCN4C(=O)c3ccc(F)cc3)[nH]c2c1	0%[46 µM]	/	/	/	/	/
O=C(NCCCNc1ccc(C(F)(F)F)cc1[N+](=O)[O-])c1ccc(Cl)cc1	?	/	11µM*	-5%	-33%	14%
COc1ccc(S(=O)(=O)n2nc(-c3ccc(Cl)cc3)cc2N)cc1OC	-19%	-19%	?	-3%	-66%	89µM*
NC(=NCCCCCCN=C(N)/N=C(\N)Nc1ccc(Cl)cc1)/N=C(\N)Nc1ccc(Cl)cc1	?	39%	14µM*	-16%	-98%	-7%
CCN(c1ccc(C)cc1C)S(=O)(=O)c1nnc(NC(=O)c2ccc(F)cc2)s1	10%[46 µM]	/	/	/	/	/
COC(=O)c1c(-c2cccc(C)c2)csc1N	-11%	-27%	-29%	2%	-12%	16%
Cc1cc2ccccc2n1CCNC(=O)c1ccc(S(=O)(=O)N2CCCCC2)cc1	?	-19%	-31%	-1%	-3%[10 µM]	3.2µM*
NC(=O)COC(=O)c1oc2ccccc2c1CSc1ccc(Cl)cc1	-13%	-4%	11µM*	16%	32%[10 µM]	-5%
Cc1nn(-c2ccc(Cl)c(Cl)c2)c(=O)c2ccccc12	7%	-17%	-9%	-28%	-19%	2%
CC1CCCCN1CCCNC(=O)c1ccc2c(c1)sc1nc(-c3ccc(F)cc3)cn12 (centres undefined)	1%[46 µM]	/	/	/	/	/
Cc1c(C(=O)N2CCC(C)CC2)c(S(=O)(=O)N(Cc2ccccc2)C(C)(C)C)c(C)n1C	12%[46 µM]	/	/	/	/	/
O=[N+]([O-])c1ccc(-c2nc(-c3ccc(F)cc3)c(-c3ccncc3)[nH]2)cc1	?	-28%	/	-1%	/	?
O=C(NCc1ccc2c(c1)OCO2)c1cc(-c2ccccn2)nc2ccccc12	?	/	-18%	-10%	-11%[10 µM]	1.3µM*
O=C(COC(=O)C(O)c1ccccc1)NC12CC3CC(CC(C3)C1)C2 (centres undefined)	4%	-9%	4%	5%	3%[10 µM]	32µM*
CCCCOCC1CN(c2ccccc2)C(=O)CS1 (centres undefined)	-3%	-5%	-14%	2%	15%	13µM*
O=C(COC(=O)Cn1cnc2ccccc21)NCCc1ccc(Cl)cc1	3%	-9%	8%	0%	4%	13µM*

Screening results deposited in PubChem BioAssay by National Center for Advancing Translational Sciences (NCATS).
